Assay outcomes deposited in PubChem BioAssay by National Center for Advancing Translational Sciences (NCATS).
Eya2 phos inh = blocks the phosphatase activity of human Eya2; O00167; recombinant Eya2, OMFP fluorescence dephosphorylation (OMFP is methylfluorescein phosphate); AID 488837; hit rate 0.006% among 330,000; Potency, µM (top dose mostly 76.9 µM), for inactives: top-dose activity, negative = inhibition, hits mostly inhibitors; further: on the % scale 0 is the no-effect control and ±100 the full control effect
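Eya2 (0.2 uM) preincubated 10 min at ambient with compound, then OMFP substrate added at 50 uM; 10 min reaction in 50 mM HEPES pH 7.5, 50 mM NaCl, 5 uM MgCl2, 0.05% BSA, 1 mM DTT. Fluorescence read at Ex 485/Em 525 nm.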
GALK inhibitor = blocks human galactokinase activity; P51570; Purified GALK, Kinase-Glo residual ATP luminescence; Potency, µM (titrated, usually from 57.5 µM), for inactives: top-dose activity change, negative = inhibition, usual class: inhibitors; hit rate 0.007% among 270,000; AID 1868; further: on the % scale 0 is the no-effect control and ±100 the full control effect
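Kinase-Glo Plus luminescence measured ATP left after a 1 h room-temperature reaction. The reaction used 5 nM GALK, 100 uM galactose and 35 uM ATP at pH 8.0 (20 mM HEPES, 5 mM MgCl2, 60 mM NaCl, 1 mM DTT, 0.01% BSA).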
USP2a block = USP2a (human) protease inhibition; Potency, µM (highest dose often 38.3 µM), without a hit: at the top dose activity change, negative = inhibition, actives largely listed as inhibitors; USP2 core, Ub-CHOP2 coupled fluorogenic reporter, 485/531; O75604; AID 463254; hit rate 0.01% among 330,000;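 further: plate controls were DMSO wells for no effect and full inhibition by NEM control for full effect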
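Deubiquitinase activity read as fluorescence (485/531 nm) after Ub-CHOP2 cleavage activates the enterokinase reporter on its substrate; USP2 core 10nM, Ub-CHOP2 and substrate 25nM each, 30min compound preincubation then 60min RT; data normalized to NEM, curves fitted.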
ClpP mod = qHTS Assay for Activators of ClpP; ATP-dependent Clp protease proteolytic subunit (Bacillus subtilis (strain 168)), P80244; purified B. subtilis ClpP, FRET peptide cleavage, 20 min; AID 651965, 2013; hit rate 1.9% among 340,000; Potency, µM (top dose mostly 57.5 µM), for inactives: at the highest dose activity change, negative = active; active means well fitted falling curve with a large enough effect; inconclusive means small, poorly fitted or top-dose-only effect; inactive means no such curve, though single readings can be large or run the other way; further: the source files actives as falling curves though it sought activators and does not explain the sign; nearly all actives have a fitted effect of over 65% in size
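Buffer: 100 mM Tris/HCl pH8, 100 mM KCl, 0.05% low protease BSA, 2.5% glycerol, 0.01% Tween-20. ClpP 10 microg/mL final; 20 min RT; delta FRET normalized to ADEP and DMSO controls.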
* = called active by the depositor; u = inconclusive; x = no result shown; [ ] = dose if it differs, or a comment. Many of the other results were omitted from the sample, so hits are more common in it than they were. Unless noted, the call rests on the fitted dose curve; in most records, active means well fitted inhibition curve with a large enough effect; inconclusive means small, poorly fitted or top-dose-only effect, or effect the other way; inactive means flat fitted curve, though single readings scatter. Potency means the concentration at half of the fitted maximal effect.

SMILES | Eya2 phos inh | GALK inhibitor | USP2a block | ClpP mod
CCCCC(C)n1[nH]c(=O)c2c(C)cc(C)nc21 (stereo not given) | -1.1% | 3.9% | 4.0% | x
Cc1ccc(CNc2cnccn2)cc1 | 6.6% | 1.4% | 1.2% | 14.1µM*
CN(C)CCCNc1oc(-c2ccccc2)nc1C#N | -5.6%[15.4 µM] | 2.5% | 1.9% | -0.9%
COc1cc2c(C#CCO)c(-c3ccc(C#N)cc3)oc(=O)c2cc1OC | 15.2% | x | 2.4% | 4.0%
COc1ccc(S(=O)(=O)Nc2ccccc2C(=O)NN2CCOCC2)cc1OC | -6.4% | x | 4.9% | -4.4%
O=C1c2ccccc2NC(c2c(Cl)cccc2Cl)N1Cc1ccccc1 (stereo not given) | -14.1% | 0.3% | -18.0% | 31.6µM*
CCCNC(=O)c1ccccc1NS(=O)(=O)c1ccc(OC)c(OC)c1 | 1.3% | 0.2% | 0.6% | 31.6µM*
c1ccc2c(c1)nnn2Cc1nnc2sc(-c3ccc4c(c3)OCCO4)nn12 | 13.7% | -2.5% | -1.7% | 31.6µM*
O=C(CNS(=O)(=O)c1ccccc1F)Nc1ccc(N2CCOCC2)cc1 | -3.9% | -3.9% | 3.7% | -0.3%
CCOc1ccccc1-c1nc(-c2ccc(C)nc2OC)no1 | -1.6% | -0.7% | 0.5% | 28.2µM*
COc1ccc(OC)c(/C=N/NC(=O)CCN2CCN(C(c3ccccc3)c3ccccc3)CC2)c1 | 0.9% | 0.0% | -1.2% | 28.2µM*
COc1cc2c(cc1OC)C(c1ccc(N(C)C)cc1)CC(=O)N2 (stereo not given) | -9.0% | -0.1% | -4.3% | 10µM*
FC(F)(F)c1nnc2sc(-c3cccs3)nn12 | -15.6% | 3.5% | 0.1% | 28.2µM*
COP(=O)(OC)c1nc(-c2ccc([N+](=O)[O-])cc2)oc1N1CCCCC1 | -28.9% | 0.9% | 1.0% | -4.8%
Cc1cc(=O)oc2cc(OCC(=O)N3CCCC(C)C3)ccc12 (stereo not given) | -2.9% | -1.4% | -0.2% | 31.6µM*
CC1CCc2sc3c(c2C1)c1ncnn1c(=O)n3CC(=O)c1ccc(Br)cc1 (stereo not given) | x | x | x | -2.2%
CCOC(=O)CCSc1nc(C)c2cc(OC)ccc2n1 | 1.3% | 0.4% | -0.1% | 25.1µM*
N/C(=N\OCc1ccccc1)c1nonc1N | 13.3% | 0.6% | -0.2% | -2.3%
C/C(=C\C(=O)c1ccc(C)o1)Nc1ccc2c(c1)OCO2 | -0.4% | 2.3% | 2.4% | -2.8%
CCOC(=O)c1[nH]c2ccc(OC)cc2c1NC(=O)CN1CCc2ccccc2C1 | -11.4% | x | 0.1% | 15.8µM*
c1ccc2nc3[nH]cnc3nc2c1 | -12.7% | 0.4% | -0.2% | 22.4µM*
CC(=O)c1c(O)cc(=O)n(-c2ccccc2)c1-c1ccc(C)cc1 | -5.3% | -2.4% | -0.8% | -2.2%
O=C1NC[C@H](Cc2ccc(O)cc2)N(C[C@@H]2CCCN2C[C@H](Cc2ccc(O)cc2)N2C[C@H](Cc3ccccc3)N(CC3CCCCC3)C(=O)C2=O)C1=O | x | x | x | 0.2%
CCOC(=O)c1[nH]c2ccc(OC)cc2c1NC(=O)CN1CCN(c2ccccn2)CC1 | -1.3% | 1.0% | -0.6% | x
COc1cccc2c1Oc1ncccc1N(c1ccc(C(=O)NCc3cccc(C)c3)s1)C2 | x | x | x | 31.6µM*
SMILES | Eya2 phos inh | GALK inhibitor | USP2a block | ClpP mod
COc1ccc(C(=O)Cn2cnc3ccccc3c2=O)cc1 | 8.6% | 2.4% | -1.3% | x
CCOC(=O)c1cc(-c2ccco2)nc2c1c(C)nn2-c1ccccc1 | 15.3% | 2.4% | -3.1% | -4.7%
Cc1onc(-c2ccccc2)c1C(=O)Nc1ccc(N2CCOCC2)cc1 | -19.7% | -0.1% | 1.6% | -0.2%
COc1ccc(CCN2C(=O)N(c3ccc(F)cc3)C(=O)C2CC(=O)Nc2ccccc2)cc1OC (stereo not given) | x | x | x | 0.9%
COc1ccc(-c2cn3cccnc3n2)cc1NC(=O)CC(C)C | -1.9% | 0.0% | 2.0% | 28.2µM*
CCc1ccc(-c2nc(SCC(=O)NCCOC)c(-c3ccc(C)cc3)[nH]2)cc1 | x | x | x | 28.2µM*
COc1cccc(-c2ccc3nccn3c2)c1 | x | x | x | -6.1%
CCOC(=O)c1[nH]c2ccc(OC)cc2c1NC(=O)CN1CCC2(CC1)OCCO2 | -1.9% | 0.8% | -0.5% | 14.1µM*
COCC(C)n1c(SCc2nc3ccccc3c(=O)[nH]2)nc2ccccc2c1=O (stereo not given) | 3.8% | 13.2% | 0.8% | 20µM*
CC(C)(C)c1ccc(-c2nnc(N)o2)cc1 | -4.0% | x | -4.6% | x
Cc1cccc(N=C2NN=C(c3c(C)[nH]c4ccccc34)CS2)c1 | -0.3% | -0.4% | -4.6% | 17.8µM*
COc1ccccc1NS(=O)(=O)c1ccc2nc(CCl)[nH]c2c1 | 5.7% | 6.3% | 1.1% | x
C=CCn1c(COc2cccc3ccc(C)nc23)nnc1SCC(=O)OC | -0.1% | 2.3% | 0.4% | 28.2µM*
Cc1ccc(CNc2nc3ccccc3n2C)o1 | -3.9% | -2.8% | 1.0% | -6.8%
COC(=O)c1cnn2c(C)c(Cc3c(C)cc(C)cc3C)c(C)nc12 | x | x | x | -18.4%
Cc1cn2c(=O)c(S(=O)(=O)NC(C)c3ccccc3)c(C)nc2s1 (stereo not given) | x | x | x | 31.6µM*
CCOC(=O)CCc1c(C)c2ccc(OCC(=O)OC(C)C)cc2oc1=O | -14.0% | -0.1% | -1.0% | u
CCN(C[C@H]1N[C@@](CC)(C(=O)OC)[C@H]2C(=O)N(C)C(=O)[C@@H]12)S(=O)(=O)c1ccc(C(C)(C)C)cc1 | 8.3% | x | 0.4% | 1.2%
CCN(CC)C(=O)c1cc(-c2ccccc2OC)on1 | 2.6% | -2.0% | 1.1% | 25.1µM*
Cc1cc(C(=O)OCC(=O)c2cccc([N+](=O)[O-])c2)c2cccc(C)c2n1 | u | 4.8% | 11.2µM* | -14.3%
COC(=O)c1cc(NC(=O)c2c(Cl)nc3sccn23)cc(C(=O)OC)c1 | 14.3% | 3.4% | 7.1% | -2.5%
COc1ccc(-c2cc3nc4c(c(=O)n3[nH]2)CCC4)cc1 | 12.1% | 0.5% | 0.6% | 22.4µM*
COc1ccc(NS(=O)(=O)c2ccc(S(=O)(=O)N3CCOCC3)cc2)cc1 | -16.2% | 8.2% | 3.1% | 15.8µM*
CCS(=O)(=O)N1CCN(c2ccc(C(=O)NC3C4CC5CC(C4)CC3C5)cc2[N+](=O)[O-])CC1 (stereo not given) | 9.5% | -2.3% | 2.0% | 25.1µM*
COCc1cc(C)nc(OCC(=O)N/N=C/c2cccc(OC)c2)c1C#N | -30.4% | 2.9% | 2.8% | 28.2µM*
SMILES | Eya2 phos inh | GALK inhibitor | USP2a block | ClpP mod
CCOc1ccc(-n2nc(CO)c(C(=O)NCC(C)O)n2)cc1 (stereo not given) | x | x | x | 14.1µM*
CCOc1ccc(-c2cn3c(n2)sc2cc(C(=O)NCCc4ccc(OC)c(OC)c4)ccc23)cc1 | x | x | x | 35.5µM*
Cc1oc2ncnc(N3CCCCC3)c2c1C(=O)N1CCN(c2ccc(Cl)cc2)CC1 | x | x | x | -0.8%
COc1ccc2cc(CN(CC3CCCO3)S(=O)(=O)c3ccc(C(C)=O)cc3)c(=O)[nH]c2c1 (stereo not given) | 0.2% | 2.2% | 4.3% | -14.4%
Cc1cccc(S(=O)(=O)Nc2ccc3c(c2)OCCO3)c1 | -3.6% | -0.1% | 1.9% | -3.0%
CCCc1c(O)c2ccccc2n(-c2ccccc2)c1=O | 5.9% | 0.2% | 3.8% | 5.62µM*
Cn1c2ccccc2c2ncn(CCCN3CCOCC3)c(=O)c21 | 11.3% | 0.1% | -1.6% | 25.1µM*
NS(=O)(=O)c1ccc(-c2ccc(C=C3C(=O)c4ccccc4C3=O)o2)cc1 | 4.3% | x | 1.6% | 0.0%
CSc1ccccc1OCc1cc(C(=O)NCCN2CCCC(O)C2)no1 (stereo not given) | 3.9% | -1.2% | -2.9% | 28.2µM*
Cc1ccccc1Cn1c(=O)n(Cc2ccc(Cl)cc2)c(=O)c2cccnc21 | x | x | x | 25.1µM*
